This note sets out measurements from PubChem BioAssay.

In this assay the target is Tumor necrosis factor receptor superfamily member 10B (Homo sapiens) (UniProt O14763). Briefly: caspase-8 TRAIL sensitization, hit retest, confirmation, cell-based, NB7+caspase-8, with/without TRAIL, luminescence panel (AID 651596). The settings on record: NB7 neuroblastoma + caspase-8, TRAIL sensitization, luminescence viability, with TRAIL, mean of runs, at 10 µM, stronger effect = higher value.
Tumor necrosis factor receptor superfamily member 10B (Homo sapiens), sequence (O14763 whole entry, looked up): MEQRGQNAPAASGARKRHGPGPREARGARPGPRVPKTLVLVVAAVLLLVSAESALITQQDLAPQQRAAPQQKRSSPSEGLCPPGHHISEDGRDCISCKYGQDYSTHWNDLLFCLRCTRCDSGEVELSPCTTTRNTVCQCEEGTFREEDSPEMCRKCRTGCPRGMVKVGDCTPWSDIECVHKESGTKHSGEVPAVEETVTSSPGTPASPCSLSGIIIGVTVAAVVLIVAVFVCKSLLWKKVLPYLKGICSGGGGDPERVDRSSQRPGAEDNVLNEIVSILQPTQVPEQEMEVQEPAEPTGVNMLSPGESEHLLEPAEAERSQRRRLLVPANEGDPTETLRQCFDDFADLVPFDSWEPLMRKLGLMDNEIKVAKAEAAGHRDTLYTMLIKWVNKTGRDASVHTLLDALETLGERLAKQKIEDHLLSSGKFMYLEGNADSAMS
Turning to `CCCCCCCN(C(=O)CCl)c1ccccc1C`, the activity is 99.6%.

Regarding `O=C(Nc1ccc(NC(=O)C2CC2)cc1)c1ccco1`, the activity came to 44%. The result for `O=C(Cn1ncc(Cl)c(Cl)c1=O)c1ccc2c(c1)OCCO2` reads 39.7%; that for `CCOc1ccc(N2C(N)=NC(N)=NC2(C)C)cc1`, 67.3%. For `Cc1cc(Br)c(OCc2ccc(C(=O)N/N=C/c3ccc[nH]3)cc2)c(Br)c1` the value was 72.8%; for `COC(=O)c1cccc(NC(=O)c2cc3ccccc3o2)c1`, 57.4%; for `O=C(COC(=O)c1ccccc1C(=O)c1ccc(Cl)c([N+](=O)[O-])c1)NC1CC1`, 98.7%. Take `OCC1OC(n2ccc3c2ncn2ncnc32)C(O)C1O` (stereo not given): the activity was determined as 93.8%. Turning to `Cc1nc2c(-c3ccccc3)cnn2c(N)c1-c1ccccc1`, the activity worked out at 92.6%. Take `Cc1ccc2cc(/C=N/Nc3nc4ccccc4[nH]3)c(Cl)nc2c1`: the activity is 88.2%. The result for `COc1ccc(/C=C/c2cc(-c3ccc(C)cc3)o[n+]2C)cc1` reads 81.8%; that for `O=C(/C=C\Nc1ccccn1)c1ccc(Cl)cc1`, 77.2%. For `N#CCCCC#Cc1ccc2c(c1)COc1c3ccccc3nn1-2` the value was 78.1%; for `COC(=O)Cn1c(=O)c(C(=O)CCl)c(N)n(Cc2ccccc2)c1=O`, 93.6%; for `Cc1ccc2oc(/N=C(\N)NC(=O)C3CC3)nc2c1`, 56.4%. For `CN(C)S(=O)(=O)c1ccc(C(=O)Nc2nnc(SCC(=O)N3CCOCC3)s2)cc1` the value was 62.7%. Consider `Cc1cc(/C(N)=N/OC(=O)c2ccccc2Cl)no1`, for which the activity was 63.5%. For `Cc1cc(Cl)n2c(nc3cc(F)c(F)cc32)c1C#N`, the activity was 91.7%. For `Cc1nc2cc(NC(=O)Nc3ccccc3Cl)ccc2n1C` the value was 78.5%. For `O=C(N/N=C\c1ccc(CNS(=O)(=O)c2ccc(Cl)cc2)o1)C(=O)Nc1ccc(Oc2ccccc2)cc1` the value was 79.5%.
